Screening data from PubChem BioAssay.
Pf Dd2 inh: inhibitors of Plasmodium falciparum Dd2 growth; 94,000 tested, 2.3% active; P. falciparum Dd2 growth, SYBR Green, 72 h; stronger effect = lower value; activity change, % at 10 µM; in the data active means activity change below about -80%; inconclusive means no clear call, values can overlap the other calls
T cruzi growth-1: blocks T. cruzi growth in NIH3T3 culture | T. cruzi beta-gal in NIH3T3, GalScreen luminescence, 90 h | inhibition, % at 8.34 µM | 77,000 tested, 5.9% active | AID 624255;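 active means mean inhibition above about 93%, with at least 55% of replicates each passing it, limit read from the data, passing the limit was not always enough; inconclusive means only one of those two conditions holds; inactive means neither condition holds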
C diff HTS: inhibitors of Clostridium difficile growth. Clostridium difficile clinical isolate growth, OD600, 24 h; stronger effect = lower value. growth activity, negative = inhibition, % at 16 µg/mL (by protocol). 86,000 tested, 0.25% active;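 active means mean growth activity at or below -80% and every replicate also at or below -80%; inconclusive means mean at or below -80% but some replicate above -80%; inactive means mean growth activity above -80%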
T cruzi growth-2: inhibitors of T. cruzi proliferation | T. cruzi beta-gal in NIH3T3, GalScreen luminescence, 90 h | 5,600 tested, 72% active | inhibition, % at 8.35 µM | shares compounds with T cruzi growth-1;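 active means mean replicate inhibition above about 95% and at least 55% of replicates individually reaching it, limit read from the data; inconclusive means only one of the two criteria is met; inactive means neither criterion is met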
T cruzi growth-3: inhibitors of T. cruzi proliferation | inhibition, % at 2.09 µM | shares compounds with T cruzi growth-1 | AID 651740 | 5,600 tested, 21% active | T. cruzi beta-gal in NIH3T3, GalScreen luminescence, 90 h;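 active means mean inhibition above about 95%, with at least 55% of replicates also reaching it, limit read from the data; inconclusive means meets just one of the two conditions; inactive means meets neither condition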
NIH3T3 tox: cytotoxicity in mouse NIH/3T3 fibroblasts. cytotoxicity (signal decrease), % at 8.35 µM. NIH/3T3 viability, CellTiter-Glo ATP luminescence, 90 h. AID 651742. 5,600 tested, 14% active. shares compounds with T cruzi growth-1;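 active means mean signal decrease across replicates above about 35% based on untreated-well scatter, with enough replicates individually passing, limit read from the data; inconclusive means no rule stated though some were filed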
3T3 cytotox 2: NIH/3T3 (mouse) viability loss; inhibition, % at 24.9 µM; 5,600 tested, 56% active; shares compounds with T cruzi growth-1; NIH/3T3 viability, CellTiter-Glo ATP luminescence, 90 h;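 active means mean loss of cell viability signal at or above a set limit, and enough replicates individually reaching it; inconclusive means meets only the mean limit or only the replicate share; inactive means meets neither condition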
Each line names hits and unclear results; the compound was inactive in the other large screens (follow-up assays come after a bar, where shown). Rows were chosen to be rich in hits. Some 6.7% of all compounds tested hit in one or more screens of this group.

C[C@H](CO)N1C[C@H](C)[C@@H](CN(C)S(=O)(=O)c2ccccc2)OCCCC[C@H](C)Oc2ccc(NC(=O)Nc3ccccc3)cc2C1=O	none (no result: C diff HTS)
Cc1noc(C)c1S(=O)(=O)Nc1ccc2c(c1)C(=O)N([C@H](C)CO)C[C@@H](C)[C@@H](CN(C)S(=O)(=O)c1ccc(F)cc1)O2	none
COC(=O)C[C@@H]1CC[C@H]2[C@@H](COC[C@H](O)CN2S(=O)(=O)c2ccc(F)cc2)O1	none
CCCC#Cc1ccc2c(c1)O[C@H](CN(C)Cc1cccnc1)[C@H](C)CN([C@@H](C)CO)S2(=O)=O	T cruzi growth-1 109 | T cruzi growth-2 99 | T cruzi growth-3 inactive | NIH3T3 tox 54 | 3T3 cytotox 2 inconclusive
C[C@@H]1CN([C@H](C)CO)C(=O)c2c(c3ccccc3n2C)-c2ccccc2CO[C@H]1CN(C)C(=O)Nc1ccccc1C(F)(F)F	none (no result: T cruzi growth-1)
O=C(C[C@@H]1C=C[C@H](NC(=O)c2ccncc2)[C@@H](CO)O1)NCc1ccncn1	none (no result: T cruzi growth-1)
CCC(=O)Nc1ccc2c(c1)C(=O)N(C)C[C@H](OC)[C@@H](C)CN(C(=O)CN(C)C)[C@H](C)CO2	none (no result: Pf Dd2 inh, C diff HTS)
CC(C)(C)S(=O)N1Cc2cc(C(=O)N[C@@H]3CCN(Cc4ccccc4)C3)nc(-c3cccc(C#CCC4CCCC4)c3)c2[C@H]1CCO (stereo partly drawn)	none (no result: T cruzi growth-1)
COc1ccc(S(=O)(=O)Nc2ccc3c(c2)CC(=O)N([C@H](C)CO)C[C@@H](C)[C@H](CN(C)Cc2ccccc2)O3)cc1	T cruzi growth-1 104 | T cruzi growth-2 109 | T cruzi growth-3 99 | NIH3T3 tox inactive | 3T3 cytotox 2 inactive
CO[C@H]1CN(C)C(=O)c2ccc(NS(C)(=O)=O)cc2OC[C@H](C)N(C(=O)C2CCCCC2)C[C@@H]1C	none
Cc1ccccc1-c1ccc([C@@H]2[C@H]3CN(C(=O)Nc4ccccc4)CCCCN3[C@H]2CO)cc1	T cruzi growth-1 104 | T cruzi growth-2 104 | T cruzi growth-3 inactive | NIH3T3 tox inactive | 3T3 cytotox 2 105
C/C=C/c1ccc([C@@H]2[C@@H](CO)N3C(=O)CN(C(=O)Nc4ccc(F)cc4)C[C@H]23)cc1	none (no result: T cruzi growth-1)
CN1c2ccc(Br)cc2[C@@H]2[C@@H](CCN2C(=O)C2CC2)[C@H]1CO	none
C[C@H]1CN([C@@H](C)CO)C(=O)c2cc(C3=CCCC3)cnc2O[C@H]1CN(C)Cc1ccccc1	none
C[C@@H]1CCCCO[C@H](CN(C)C(=O)c2ccccc2)[C@@H](C)CN([C@H](C)CO)C(=O)c2cc(NC(=O)CCC(F)(F)F)ccc2O1	none
COc1ccc(NC(=O)N(C)C[C@@H]2Oc3ncc(-c4cc5ccccc5o4)cc3C(=O)N([C@H](C)CO)C[C@@H]2C)cc1	T cruzi growth-1 109 | T cruzi growth-2 106 | T cruzi growth-3 inactive | NIH3T3 tox inactive | 3T3 cytotox 2 34
Cc1ccc(S(=O)(=O)N[C@@H]2CC[C@@H](CC(=O)NCc3ccc(Cl)c(Cl)c3)O[C@H]2CO)cc1	none
COc1ccc(CN(C)C[C@@H]2OCCCC[C@@H](C)Oc3ccc(NC(=O)Nc4ccc(OC)cc4)cc3C(=O)N([C@H](C)CO)C[C@@H]2C)cc1	none (no result: C diff HTS)
Cc1noc(C)c1NC(=O)Nc1ccc2c(c1)CC(=O)N([C@@H](C)CO)C[C@@H](C)[C@H](CN(C)S(=O)(=O)c1ccccc1)O2	none
CO[C@@H]1CN(C)C(=O)c2cc(NC(=O)Nc3ccc(Cl)cc3)ccc2OC[C@H](C)NC[C@@H]1C	none
CNC[C@@H]1Oc2ccc(NC(=O)Nc3ccc4c(c3)OCO4)cc2CC(=O)N([C@H](C)CO)C[C@H]1C	none
CCCN(C)C[C@@H]1Oc2cc(C#CC3CCCC3)ccc2S(=O)(=O)N([C@@H](C)CO)C[C@H]1C	T cruzi growth-1 103 | T cruzi growth-2 108 | T cruzi growth-3 inactive | NIH3T3 tox 39 | 3T3 cytotox 2 104
C[C@H](CO)N1C[C@H](C)[C@@H](CN(C)CC2CCCC2)Oc2ncc(C#CCc3ccccc3)cc2C1=O	Pf Dd2 inh -87.2, T cruzi growth-1 96.9 | T cruzi growth-2 101.5 | T cruzi growth-3 105.9 | NIH3T3 tox inconclusive | 3T3 cytotox 2 104.2
COc1ccc(S(=O)(=O)N2C[C@H](O)COC[C@H]3O[C@@H](CC(=O)NCc4ccc(Cl)c(Cl)c4)CC[C@@H]32)cc1	T cruzi growth-1 98 | T cruzi growth-2 100 | T cruzi growth-3 inactive | NIH3T3 tox inactive | 3T3 cytotox 2 42
C[C@@H]1CCCCO[C@@H](CN(C)S(=O)(=O)c2ccc(Cl)cc2)[C@@H](C)CN([C@H](C)CO)C(=O)c2cc(NC(=O)Nc3ccc(F)cc3)ccc2O1	none
CCC(=O)Nc1ccc2c(c1)C(=O)N(C)[C@@H]1CC[C@@H](CC(=O)NCc3ccccc3)O[C@@H]1CO2	none
CC(C)(C)[S@@](=O)N1Cc2cc(C(=O)NCc3ccncc3)nc(-c3cccc(-c4ccncc4)c3)c2[C@H]1CCO	none (no result: C diff HTS)
O=C(Nc1ccccc1F)N1CCCCN2[C@H](CO)[C@@H](c3ccc(C#Cc4cccnc4)cc3)[C@@H]2C1	T cruzi growth-1 99 | T cruzi growth-2 108 | T cruzi growth-3 inactive | NIH3T3 tox inactive | 3T3 cytotox 2 55
CN(C)C(=O)c1cccc(-c2ccc3c(c2)[C@@H]2[C@@H](CCN2C(=O)C2CCOCC2)[C@H](CO)N3)c1	T cruzi growth-1 inconclusive | T cruzi growth-2 99 | T cruzi growth-3 inactive | NIH3T3 tox inactive | 3T3 cytotox 2 inactive
COc1ccc(NC(=O)Nc2cccc3c2O[C@@H](CN(C)Cc2ccc(Cl)c(Cl)c2)[C@H](C)CN([C@H](C)CO)C3=O)cc1	T cruzi growth-1 109 | T cruzi growth-2 106 | T cruzi growth-3 107 | NIH3T3 tox inactive | 3T3 cytotox 2 56
COc1ccc(NC(=O)Nc2ccc3c(c2)C(=O)N([C@H](C)CO)C[C@H](C)[C@@H](CN(C)C(=O)Nc2ccc(C(F)(F)F)cc2)OCCCC[C@H](C)O3)cc1	Pf Dd2 inh -90, T cruzi growth-1 inconclusive | T cruzi growth-2 112 | T cruzi growth-3 107 | NIH3T3 tox inactive | 3T3 cytotox 2 inactive
C[C@@H]1CCCCO[C@@H](CN(C)CC2CCCCC2)[C@H](C)CN([C@@H](C)CO)C(=O)c2cc(NC(=O)NC3CCCCC3)ccc2O1	T cruzi growth-1 99 (no result: C diff HTS) | T cruzi growth-2 109 | T cruzi growth-3 inactive | NIH3T3 tox inactive | 3T3 cytotox 2 106
CC(C)C#Cc1ccc2c(c1)O[C@@H](CN(C)Cc1ccccn1)[C@@H](C)CN([C@H](C)CO)S2(=O)=O	none
